Results published in PubChem BioAssay (NCI).
The panel holds about 83,000 compounds, 20% with a hit somewhere; the sample as a whole holds those more often.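 48-hour exposure, single concentration, 96-well plates; percent growth endpoint where 0 means no net growth. Active: below 10.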 Activity calls are given as the source filed them.

Tested on: NCI/ADR-RES ovarian
Experiment: NCI-60 one-dose screen, 48 h (100 = growth as untreated, 0 = no growth, -100 = all killed)
Conditions: 10 µM unless noted

**Q.** Which growth does the source give for O=C(N/N=C/c1ccccc1Cl)c1cccc2ccccc12 here?
**A.** The growth was 107% (inactive).

**Q.** How did the growth turn out when CCOP1(=O)CC(C)=C(Cl)C(P(=O)(O)O)C1 (stereo not given) was run?
**A.** The growth was 96.1% (inactive).

**Q.** Which growth does the source give for NC(N)=Nc1ccc(/C=C2\C=Cc3ccccc32)cc1 here?
**A.** The growth was 80.9% (inactive).

**Q.** With C/C=C(/C)C(=O)OC1C=C(CO)C(=O)C(OC(=O)C(C)(O)C(C)Cl)C1C(C)C (stereo not given) as the compound, how does the growth read?
**A.** The growth was 9.46% (active).

**Q.** With CN1CCN(Cc2ccc(NC(=O)c3ccc(C#Cc4c(N)ncc5ccc(F)cc45)cc3)cc2C(F)(F)F)CC1 as the compound, how does the growth read?
**A.** The growth was -12.3% (active).

**Q.** Which growth does the source give for CCCCCCCCC(=O)Nc1ccc(O)cc1 here?
**A.** The growth was 82.9% (inactive).

**Q.** COc1cc(/C=C/C(=O)c2ccc(F)cc2)ccc1OCCCCOc1cc2c(cc1OC)C(=O)N1CCCC1C=N2 (stereo not given) was tested. Which growth did it give?
**A.** Its growth is 27.1% (inactive).

**Q.** COc1ccc(-c2cc(C#N)c(NNC(C)=O)[nH]2)cc1 was tested. Which growth did it give?
**A.** Its growth is 109% (inactive).

**Q.** With COc1cc(-c2nc(/C=C3/C(=O)Nc4ccccc43)c3ccccn23)cc(OC)c1OC as the compound, how does the growth read?
**A.** Its growth is 47.2% (inactive).

**Q.** CCN(CC)CCNc1ncnc2c1cnn2-c1ccc(Cl)cc1 was tested. Which growth did it give?
**A.** The growth was 91.4% (inactive).

**Q.** How did the growth turn out when Nc1cc2c(cc1Br)[nH]c(=O)c1ccccc12 was run?
**A.** Its growth is 63% (inactive).

**Q.** COc1ccc(C(=O)CN2C(=O)NC(c3ccccc3)(c3ccccc3)C2=O)cc1 was tested. Which growth did it give?
**A.** The growth was 102% (inactive).

**Q.** Which growth does the source give for CC[C@@H](C)/C=C(C)/C=C/C(=O)c1c(O)c(-c2ccc(OC(=O)[C@@]34CC[C@@](C)(C(=O)O3)C4(C)C)cc2)cn(O)c1=O here?
**A.** Its growth is 3.91% (active).

**Q.** Which growth does the source give for COc1ccc2c(N)ncc(C#Cc3cc(C(=O)Nc4ccc(CN5CCN(C)CC5)c(C(F)(F)F)c4)cnc3C)c2c1 here?
**A.** Its growth is 16% (inactive).

**Q.** For COc1cc2c(cc1OC)C(Cc1cc(OC)c(OC)cc1[N+](=O)[O-])=NCC2, which growth is on record?
**A.** Its growth is 81.8% (inactive).

**Q.** With Cc1ccc(C(=O)C(Br)C(Br)c2ccccc2)cc1 (stereo not given) as the compound, how does the growth read?
**A.** Its growth is 105% (inactive).

**Q.** Which growth does the source give for Br/C(=N\Nc1nn[nH]n1)c1ccccc1 here?
**A.** The growth was 100% (inactive).

**Q.** O=C(Nc1cccc(Cn2c(=O)[nH]c3ccc(Oc4ncccn4)cc3c2=O)c1)c1cccc(F)c1 was tested. Which growth did it give?
**A.** Its growth is 104% (inactive).

**Q.** Cc1c(C(N)=O)sc2c1c(=O)n(Cc1ccccc1)c1nnc(S(C)(=O)=O)n21 was tested. Which growth did it give?
**A.** Its growth is 100% (inactive).

**Q.** With COc1ccc(C(=O)N2N=C(c3ccc(Br)cc3)CC2c2cn(-c3ccccc3)nc2-c2ccccc2)cc1 (stereo not given) as the compound, how does the growth read?
**A.** The growth was 41.5% (inactive).

**Q.** Which growth does the source give for CCOC(=O)CNS(=O)(=O)CC(=O)c1ccccc1 here?
**A.** Its growth is 102% (inactive).

**Q.** COc1ccc(C(=O)c2no[n+]([O-])c2C(=O)c2ccc(OC)cc2)cc1 was tested. Which growth did it give?
**A.** The growth was 96.2% (inactive).

**Q.** C=C(NC(=O)[C@H](C(C)C)N(C)c1cccc2[nH]ccc12)C(=O)OC was tested. Which growth did it give?
**A.** Its growth is 108% (inactive).

**Q.** For COC1=C(OC)C(=O)c2ccccc2C1=O, which growth is on record?
**A.** The growth was 94.3% (inactive).

**Q.** O=C(Cc1ccccc1[N+](=O)[O-])c1ccc2c(c1)OCO2 was tested. Which growth did it give?
**A.** The growth was 106% (inactive).

**Q.** How did the growth turn out when COC(=O)c1c[n+]([O-])ccc1OC was run?
**A.** The growth was 105% (inactive).

**Q.** Which growth does the source give for O=C(CN1CCN(c2cccc(Cl)c2)CC1)N1CCN(c2nnc(-c3ccc(Cl)cc3)c(-c3ccc(Cl)cc3)n2)CC1 here?
**A.** Its growth is 70.6% (inactive).

**Q.** CC(C)C(=O)c1ccc(Cl)s1 was tested. Which growth did it give?
**A.** Its growth is 104% (inactive).

**Q.** For CCOC(=O)c1csc(-c2ccc(COC(=O)c3ccccc3)o2)n1, which growth is on record?
**A.** The growth was 109% (inactive).

**Q.** With OCCN1CCN(CC/C=C2/c3ccccc3Sc3ccc(C(F)(F)F)cc32)CC1 as the compound, how does the growth read?
**A.** Its growth is 76.1% (inactive).

**Q.** With CCCCCCCCCCCCCCCCCC(=O)Nc1ccc(O)cc1 as the compound, how does the growth read?
**A.** Its growth is 95.4% (inactive).

**Q.** How did the growth turn out when OCCN1CCCN(CCCN2c3ccccc3Sc3ccc(C(F)(F)F)cc32)CC1 was run?
**A.** Its growth is 73.5% (inactive).

**Q.** C=C1CCC2C3(C)COC(c4ccccc4)OC3CCC2(C)C1C/C=C1/C(=O)OCC1O (stereo not given) was tested. Which growth did it give?
**A.** Its growth is 51.5% (inactive).

**Q.** Cc1c(CN(C)C)cc(C(C)C)cc1C(C)C was tested. Which growth did it give?
**A.** The growth was 104% (inactive).

**Q.** Which growth does the source give for CC(=O)Oc1cc2ccccc2cc1C(C)C here?
**A.** The growth was 116% (inactive).

**Q.** Which growth does the source give for COc1cc2cc3cc4cc(OC)c(OC)cc4c(C)[n+]3cc2cc1OC (tested in a mixture with another compound) here?
**A.** The growth was 93.1% (inactive).

**Q.** For COc1ccc(NC(=O)/C=C(C)/C=C/C=C(C)/C=C/C2=C(C)CCCC2(C)C)cc1, which growth is on record?
**A.** Its growth is 80.1% (inactive).

**Q.** O=C1C(Cl)=C(SC2=NCCN2)C(=O)c2ccccc21 was tested. Which growth did it give?
**A.** The growth was 86.8% (inactive).

**Q.** With Cc1ccc(C(=O)Nc2ccc(CN3CCN(C)CC3)c(C(F)(F)F)c2)cc1C#Cc1cnc(N)c2ccc(F)cc12 as the compound, how does the growth read?
**A.** Its growth is -52.4% (active).

**Q.** Cc1ncc(C(=O)Nc2ccc(CN3CCN(C)CC3)c(C(F)(F)F)c2)cc1C#Cc1c(N)ncc2ccccc12 was tested. Which growth did it give?
**A.** Its growth is -70% (active).
